Experiment [1] deals with Thyrotropin receptor (Homo sapiens) (UniProt P16473). In words: qHTS Assay for Antagonists of the Thyroid Stimulating Hormone Receptor (AID 488980). Note: series mostly up to about 58 µM; 0% is about no effect. The essentials: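 Cells expressing human TSHR (HEK293) are dispensed in HBSS/HEPES containing 70 uM RO 20-1724, compound is added, then TSH at EC80 (4 nM final). Antibody in lysis buffer follows, 30 minutes at room temperature before HTRF detection.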

In experiment [2] the target is Thyrotropin-releasing hormone receptor (Homo sapiens) (UniProt P34981). In words: qHTS for Small Molecule Agonists and Allosteric Enhancers of Human TRH Receptor: Validation Screen for Agonists (AID 493127;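 active = calcium activation more than 3 SD above the typical response in the agonist read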; note: 0% is about no effect). As to conditions: TRH receptor agonist cell assay; at 2 µM; stronger effect = higher value. Put shortly: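 TRHR cells loaded with fluo-8 calcium dye; FDSS kinetic fluorescence (Ex 480/Em 530) read at 1 s/cycle after 23 nL compound addition. Agonist-mode calcium response recorded before the 10 nM TRH (EC20) addition.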
(In general: qHTS replaces the single test concentration by a dilution series.)

In experiment [3] the target is Galactokinase (Homo sapiens) (UniProt P51570). In words: qHTS Validation Assay for Inhibitors of Human Galactokinase (GALK) (AID 493189). Note: 0% is about no effect. The essentials:
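Compounds were pin-transferred into ATP buffer, then GALK-galactose mix was added (final 5 nM enzyme, 100 uM galactose, 35 uM ATP). After 1 h at room temperature, remaining ATP was measured luminescently.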

A short description of experiment [4]: Validation screen for small molecules that induce DNA re-replication in SW480 colon adenocarcinoma cells (AID 504364). Note: 0% is about no effect. The essentials: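 SW480 cells (250/well) exposed 48 h at 37 C, 5% CO2, then Hoechst-stained 40 min. Nuclear DNA content imaged by fluorescence scanning (405 nm excitation, 500-530 nm emission); re-replication scored as increased nuclei with elevated intensity.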

The target in experiment [5] is D(1A) dopamine receptor (Homo sapiens) (UniProt P21728). Description: HTS Assay for Allosteric Agonists of the Human D1 Dopamine Receptor: Primary Screen for Agonists (AID 488981). Note: 0% is about no effect. Put shortly:
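Calcium flux in an inducible, force-coupled HEK293 Trex D1 line (overnight at 30 C): agonist mode is the 180 s kinetic read after compound; potentiator mode is the following 180 s read after dopamine at EC20.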

For experiment [6] the target is unchanged. In words: HTS Assay for Allosteric Agonists of the Human D1 Dopamine Receptor: Primary Screen for Antagonists (AID 488983).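 Note: calcium flux response to an EC80 dopamine challenge measured with no-wash dye; % is set by controls: 0 for no effect and ±100 for the full control effect; nearly all actives have a fitted effect of over 65% in size.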 The essentials: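 Tetracycline-induced HEK293 T-REx D1 line, force-coupled to calcium flux, read with no-wash calcium dye. Compound added after 10 s baseline, read 180 s for agonism, then EC80 dopamine added and read a further 180 s.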

Experiment [7] is described as follows: Validation screen for small molecules that induce genotoxicity in human embryonic kidney (HEK293T) cells expressing luciferase-tagged ELG1 (AID 493106). Note: 0% is about no effect. Put shortly:
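HEK293T cells expressing luciferase-tagged ELG1, 2,000 cells/well, exposed to compound 16 hr at 37 °C, 5% CO2. Luciferase read after ONE-Glo, 30 min at room temperature; increased signal indicates genetic stress.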

Experiment [8] deals with ATPase family AAA domain-containing protein 5 (Homo sapiens) (UniProt Q96QE3). In words: Validation screen for small molecules that inhibit ELG1-dependent DNA repair in human embryonic kidney (HEK293T) cells expressing luciferase-tagged ELG1 (AID 493107).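 Note: cells co-treated with the DNA-damaging agent 5-fluorouridine alongside compound; series mostly up to about 46 µM; % is set by controls: 0 for no effect and ±100 for the full control effect; inhibitors lower the ELG1-luciferase luminescence signal; nearly all actives have a fitted effect of over 70% in size.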 The essentials:
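HEK293T cells expressing luciferase-tagged ELG1, 2,000 per well, treated with 5-fluorouridine plus compound for 16 h at 37 C. ONE-Glo luminescence after 30 min at room temperature reports ELG1 reporter level.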

Experiment [9] is described as follows: Nrf2 qHTS screen for inhibitors: Validation (AID 493153; active = well fitted inhibition curve with a large enough effect in the main read-out, with a control signal flat, not every such curve was filed as active). Conditions: viability change: measured here: cytotoxicity max response. Put shortly: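 A549 cells carrying ARE-firefly luciferase reporter, 5000 cells/well in 5% FBS OPTI-MEM, treated with compound over a concentration series for 18-24 h at 37 C. Luciferase luminescence gave Nrf2 activity; CellTiter-Fluor fluorescence gave viability.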

Experiment [10] is described as follows: qHTS for Inhibitors of Cell Surface uPA Generation: Validation Assay (AID 493164). Note: 0% is about no effect. Put shortly: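 RAW 264.7 cells (4000/well) were plated overnight, then exposed for 18 h at 37 C, 5% CO2 to compounds in a 7-point 1:5 titration (2.45 nM–38.3 uM final). Intracellular ATP was read by ATP-Lite luminescence.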
The target of experiment [11] is Peptidyl-prolyl cis-trans isomerase NIMA-interacting 1 (Homo sapiens) (UniProt Q13526). Description: qHTS Validation Assay to Find Inhibitors of Pin1 (AID 504536; active = well fitted inhibition curve with a large enough effect in the polarisation, with a control signal flat, not every such curve was filed as active; the % refers to the polarisation;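 note: 0% = full Pin1 enzyme wells and -100% = no-enzyme wells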). The essentials: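 Fluorescence polarization competition: compounds (titration) displace HiFluor-488-labeled Pin1-1b peptide from Pin1 (0.3 uM final) in pH 7.5 HEPES buffer with DTT, 10 min at room temperature; %Activity normalized to no-enzyme wells, curves fitted.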

Experiment [12] has as its target Phosphoglycerate kinase, glycosomal (Trypanosoma brucei brucei) (UniProt P07378). Description: qHTS Validation Assay to Find Inhibitors of Phosphoglycerate Kinase (AID 504547).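 Note: control wells lack PGK and mark full inhibition.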 Put shortly:
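Inhibition of the enzyme is judged by a Kinase-Glo Plus luminescent signal following a one-hour incubation at room temperature. Because 1,3-BPG is unstable, it is made in situ by GAPDH at 100nM final; no-PGK wells define the baseline.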

Experiment [13] concerns the target phosphoglycerate mutase (Leishmania major) (UniProt Q4Q090). Description: qHTS Validation Assay to Find Inhibitors of Phosphoglycerate Mutase (AID 504548).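 Note: end-point luminescence from Kinase-GloPlus after the PGAM reaction; series mostly up to about 58 µM; % is set by controls: 0 for no effect and ±100 for the full control effect.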 Put shortly:
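L. major PGAM (1.25nM final) was added to substrate buffer and pinned compound, incubated 45 minutes at room temperature, then Kinase-GloPlus added; luminescence read after 10 minutes. Buffer: 100 mM TEA pH 7.6, 5 mM MgCl2, 0.01% Tween-20.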

A short description of experiment [14]: Inducers of the Endoplasmic Reticulum Stress Response (ERSR) in human glioma: Validation (AID 504836). Note: 0% is about no effect. Put shortly:
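ERSR induction read as luciferase luminescence (Bright-Glo, 10 min at room temperature) in stably transfected human U87-MG glioma cells exposed to compounds for 16 h, using GRP78 as sensor.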

Experiment [15] deals with Ubiquitin carboxyl-terminal hydrolase 1 (Homo sapiens) (UniProt O94782). Description: Inhibitors of USP1/UAF1: Pilot qHTS (AID 504865).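 Note: rhodamine fluorescence freed from ubiquitin-rhodamine substrate followed over time; top concentration of the series differs between compounds; % is set by controls: 0 for no effect and ±100 for the full control effect; nearly all actives have a fitted effect of over 35% in size.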 Put shortly: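 Kinetic fluorescence assay: 1nM USP1/UAF1, 15 min compound preincubation, then 150nM Ub-Rho; 480/540 nm.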
Experiment [16] in a line: qHTS for Inhibitors of ATXN expression: Validation of Cytotoxic Assay (AID 588349). Note: % is set by controls: 0 for no effect and ±100 for the full control effect. Put shortly:
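HEK293 cells treated with titrated compound for 72 hr at 37 degrees C; viability read as intracellular ATP by CellTiter Glo luminescence.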

In experiment [17] the target is Transient receptor potential cation channel subfamily V member 1 (Homo sapiens) (UniProt Q8NER1). In words: HTS Assay for Compounds that Act as Enhancers of the Vanilloid Receptor 1 (AID 488979). Note: 0% is about no effect. The essentials: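 Calcium influx kinetics via Fluo-8 (480/520 nm) in TRPV1-expressing cells, 2000/well cultured overnight at 35.5C. Compound-alone read 3 min (agonist phase), followed by EC20 capsaicin challenge for 2 min (enhancer phase).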

Where “and” joins values, the source holds several entries; their conditions need not be identical. Equal entries are not always repeated. Records with an inconclusive call do not appear. Calls of active or inactive are those of the source. Unless noted, calls come from the whole dose curve; as a rule, active = well fitted curve in the direction sought with a large enough effect; inconclusive = small, poorly fitted or top-dose-only effect, or another doubt; inactive = no such curve, though single readings can be large; an effect the other way counts as inactive or inconclusive.

Chain of ATPase family AAA domain-containing protein 5 (Homo sapiens) (Q96QE3 whole entry, looked up, the tested form may be a part): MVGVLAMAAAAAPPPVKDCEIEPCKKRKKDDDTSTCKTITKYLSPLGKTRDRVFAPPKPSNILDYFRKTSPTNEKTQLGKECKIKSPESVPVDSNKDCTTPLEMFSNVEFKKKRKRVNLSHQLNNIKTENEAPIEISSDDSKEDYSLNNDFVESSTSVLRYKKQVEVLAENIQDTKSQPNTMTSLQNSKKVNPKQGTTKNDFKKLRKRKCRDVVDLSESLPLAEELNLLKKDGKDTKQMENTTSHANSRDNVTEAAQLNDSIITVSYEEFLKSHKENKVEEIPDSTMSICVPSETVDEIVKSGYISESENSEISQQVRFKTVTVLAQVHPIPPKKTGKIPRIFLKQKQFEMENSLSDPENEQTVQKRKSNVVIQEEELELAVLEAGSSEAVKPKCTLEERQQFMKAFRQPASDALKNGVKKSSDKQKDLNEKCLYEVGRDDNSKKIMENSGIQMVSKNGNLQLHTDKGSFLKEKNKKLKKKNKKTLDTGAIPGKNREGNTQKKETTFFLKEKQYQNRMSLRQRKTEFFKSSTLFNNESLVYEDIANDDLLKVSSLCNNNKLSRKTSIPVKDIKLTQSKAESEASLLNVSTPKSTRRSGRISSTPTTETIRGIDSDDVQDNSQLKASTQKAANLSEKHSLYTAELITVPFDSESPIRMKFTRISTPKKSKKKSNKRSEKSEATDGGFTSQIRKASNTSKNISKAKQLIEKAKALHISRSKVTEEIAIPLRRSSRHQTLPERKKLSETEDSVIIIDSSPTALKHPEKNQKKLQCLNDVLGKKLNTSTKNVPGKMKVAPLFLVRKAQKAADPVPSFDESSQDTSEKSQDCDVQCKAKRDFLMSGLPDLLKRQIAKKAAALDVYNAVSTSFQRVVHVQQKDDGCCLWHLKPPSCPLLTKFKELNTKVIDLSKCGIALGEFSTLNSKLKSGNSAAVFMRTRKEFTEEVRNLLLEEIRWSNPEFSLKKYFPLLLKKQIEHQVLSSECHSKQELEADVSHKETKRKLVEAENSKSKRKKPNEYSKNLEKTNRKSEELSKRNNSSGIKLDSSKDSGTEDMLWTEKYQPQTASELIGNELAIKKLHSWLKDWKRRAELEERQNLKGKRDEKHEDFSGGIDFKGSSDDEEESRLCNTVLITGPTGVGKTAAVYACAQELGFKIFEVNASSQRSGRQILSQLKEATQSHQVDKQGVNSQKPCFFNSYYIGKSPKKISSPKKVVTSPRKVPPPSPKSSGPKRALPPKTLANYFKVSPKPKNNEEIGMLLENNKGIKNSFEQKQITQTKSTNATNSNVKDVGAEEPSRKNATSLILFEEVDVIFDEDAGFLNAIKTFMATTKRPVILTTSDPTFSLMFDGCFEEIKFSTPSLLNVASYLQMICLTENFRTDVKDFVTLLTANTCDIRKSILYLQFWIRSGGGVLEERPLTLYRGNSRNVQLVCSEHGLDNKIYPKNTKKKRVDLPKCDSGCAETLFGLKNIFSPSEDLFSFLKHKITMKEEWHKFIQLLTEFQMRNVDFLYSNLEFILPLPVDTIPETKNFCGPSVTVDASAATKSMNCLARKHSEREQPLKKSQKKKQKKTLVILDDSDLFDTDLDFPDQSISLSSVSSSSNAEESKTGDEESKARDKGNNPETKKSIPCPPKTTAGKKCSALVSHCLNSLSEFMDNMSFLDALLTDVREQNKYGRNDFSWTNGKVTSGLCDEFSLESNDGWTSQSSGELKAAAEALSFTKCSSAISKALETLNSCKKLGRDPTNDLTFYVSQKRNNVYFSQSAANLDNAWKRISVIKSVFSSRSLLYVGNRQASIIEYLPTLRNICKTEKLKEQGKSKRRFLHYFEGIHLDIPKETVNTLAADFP
Chain of D(1A) dopamine receptor (Homo sapiens) (P21728 whole entry, looked up): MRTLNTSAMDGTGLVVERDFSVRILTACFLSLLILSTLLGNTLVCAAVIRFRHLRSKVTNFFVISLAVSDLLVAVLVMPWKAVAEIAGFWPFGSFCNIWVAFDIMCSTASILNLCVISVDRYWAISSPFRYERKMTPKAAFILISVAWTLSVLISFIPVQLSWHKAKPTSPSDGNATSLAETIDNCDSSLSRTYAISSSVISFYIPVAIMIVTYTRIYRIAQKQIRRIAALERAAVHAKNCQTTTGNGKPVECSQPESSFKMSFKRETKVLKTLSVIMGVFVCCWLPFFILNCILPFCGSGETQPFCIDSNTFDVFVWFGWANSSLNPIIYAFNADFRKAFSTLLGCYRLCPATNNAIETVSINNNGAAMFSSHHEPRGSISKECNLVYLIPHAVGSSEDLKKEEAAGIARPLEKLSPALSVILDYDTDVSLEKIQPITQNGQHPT
Chain of Galactokinase (Homo sapiens) (P51570 whole entry, looked up): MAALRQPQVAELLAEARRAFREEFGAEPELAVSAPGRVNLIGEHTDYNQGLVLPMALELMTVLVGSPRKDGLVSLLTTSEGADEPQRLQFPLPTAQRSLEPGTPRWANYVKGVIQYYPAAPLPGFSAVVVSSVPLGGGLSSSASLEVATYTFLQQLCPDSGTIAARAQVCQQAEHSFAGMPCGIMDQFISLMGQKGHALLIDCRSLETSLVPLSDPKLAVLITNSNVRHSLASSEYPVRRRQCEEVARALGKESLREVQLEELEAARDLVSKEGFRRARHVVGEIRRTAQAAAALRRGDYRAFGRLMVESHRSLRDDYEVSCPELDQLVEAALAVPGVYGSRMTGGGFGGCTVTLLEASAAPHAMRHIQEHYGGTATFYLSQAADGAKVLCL
Chain of Transient receptor potential cation channel subfamily V member 1 (Homo sapiens) (Q8NER1 whole entry, looked up): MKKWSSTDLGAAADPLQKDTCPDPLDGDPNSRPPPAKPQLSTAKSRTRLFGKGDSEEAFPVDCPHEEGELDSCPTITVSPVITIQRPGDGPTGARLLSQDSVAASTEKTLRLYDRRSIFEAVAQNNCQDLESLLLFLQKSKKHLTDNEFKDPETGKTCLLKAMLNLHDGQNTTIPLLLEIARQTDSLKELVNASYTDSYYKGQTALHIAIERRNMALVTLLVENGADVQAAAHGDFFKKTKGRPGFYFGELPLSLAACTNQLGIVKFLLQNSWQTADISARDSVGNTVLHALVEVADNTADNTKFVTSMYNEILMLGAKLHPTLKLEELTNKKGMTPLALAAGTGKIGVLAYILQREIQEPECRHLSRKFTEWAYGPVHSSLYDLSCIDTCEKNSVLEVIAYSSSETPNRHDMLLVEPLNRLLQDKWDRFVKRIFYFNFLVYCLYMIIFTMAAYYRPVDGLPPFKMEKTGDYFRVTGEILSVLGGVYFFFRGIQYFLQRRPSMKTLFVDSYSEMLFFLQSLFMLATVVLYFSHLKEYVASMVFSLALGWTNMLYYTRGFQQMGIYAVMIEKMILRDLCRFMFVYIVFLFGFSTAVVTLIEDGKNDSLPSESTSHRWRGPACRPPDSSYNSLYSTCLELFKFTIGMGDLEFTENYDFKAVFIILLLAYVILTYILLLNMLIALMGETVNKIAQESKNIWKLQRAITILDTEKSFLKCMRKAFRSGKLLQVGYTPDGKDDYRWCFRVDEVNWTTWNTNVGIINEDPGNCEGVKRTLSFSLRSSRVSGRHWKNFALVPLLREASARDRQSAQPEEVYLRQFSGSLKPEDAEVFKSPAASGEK
Chain of Thyrotropin-releasing hormone receptor (Homo sapiens) (P34981 whole entry, looked up): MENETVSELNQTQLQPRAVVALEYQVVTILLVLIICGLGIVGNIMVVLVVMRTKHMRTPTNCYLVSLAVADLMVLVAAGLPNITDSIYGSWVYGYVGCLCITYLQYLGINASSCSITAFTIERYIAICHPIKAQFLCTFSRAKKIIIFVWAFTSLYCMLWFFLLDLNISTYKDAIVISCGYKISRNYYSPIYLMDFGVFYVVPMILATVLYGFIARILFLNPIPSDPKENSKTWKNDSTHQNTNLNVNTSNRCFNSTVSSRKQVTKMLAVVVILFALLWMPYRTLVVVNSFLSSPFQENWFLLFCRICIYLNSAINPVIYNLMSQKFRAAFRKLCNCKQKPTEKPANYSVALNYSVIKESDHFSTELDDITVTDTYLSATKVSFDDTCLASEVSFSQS
Chain of Ubiquitin carboxyl-terminal hydrolase 1 (Homo sapiens) (O94782 whole entry, looked up): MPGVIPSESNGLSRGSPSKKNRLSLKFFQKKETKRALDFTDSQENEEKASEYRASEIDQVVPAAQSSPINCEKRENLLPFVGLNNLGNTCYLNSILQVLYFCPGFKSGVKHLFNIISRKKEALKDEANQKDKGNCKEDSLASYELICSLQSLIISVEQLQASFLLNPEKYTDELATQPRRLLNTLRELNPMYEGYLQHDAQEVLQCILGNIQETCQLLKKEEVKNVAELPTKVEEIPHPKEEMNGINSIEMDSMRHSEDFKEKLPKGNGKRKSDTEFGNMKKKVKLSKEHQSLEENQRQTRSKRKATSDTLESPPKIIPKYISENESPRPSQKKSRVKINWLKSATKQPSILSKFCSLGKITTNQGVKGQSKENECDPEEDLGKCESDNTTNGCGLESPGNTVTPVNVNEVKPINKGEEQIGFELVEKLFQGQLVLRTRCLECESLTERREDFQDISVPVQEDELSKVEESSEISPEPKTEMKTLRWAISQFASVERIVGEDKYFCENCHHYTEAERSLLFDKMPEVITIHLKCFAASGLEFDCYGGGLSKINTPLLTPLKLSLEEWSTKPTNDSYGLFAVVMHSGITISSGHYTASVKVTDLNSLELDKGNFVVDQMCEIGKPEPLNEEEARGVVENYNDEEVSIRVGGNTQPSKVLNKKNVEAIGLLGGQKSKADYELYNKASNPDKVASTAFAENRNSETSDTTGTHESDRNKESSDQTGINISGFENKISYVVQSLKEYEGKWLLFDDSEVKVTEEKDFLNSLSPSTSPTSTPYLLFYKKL
Chain of Peptidyl-prolyl cis-trans isomerase NIMA-interacting 1 (Homo sapiens) (Q13526 whole entry, looked up): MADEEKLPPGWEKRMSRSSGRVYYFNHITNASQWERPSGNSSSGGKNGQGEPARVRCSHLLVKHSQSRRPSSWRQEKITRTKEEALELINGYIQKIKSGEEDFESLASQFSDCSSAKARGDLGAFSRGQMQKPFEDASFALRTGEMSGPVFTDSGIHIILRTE

In the case of `CN[C@@H](C)[C@H](O)c1ccccc1`, the outcome in experiment [1], in experiment [3] and in experiment [4] was inactive. Besides, in [2], the activation was 3.19% (inactive).
On to `O=C(N[C@H]1CN2CCC1CC2)c1ccc(Cl)cc1`, for which the Potency entry in experiment [5], in experiment [6], in [8], in experiment [14] and in [15] was “inactive” each time. Besides, the call in experiment [7], in [9], in experiment [10], in experiment [11], in experiment [12] and in experiment [13] was inactive. Moreover, the compound was classed as inactive in [16]. Also, the viability change in [9] is -3.51%.
Consider `C[N+](C)(C)CC(=O)O`, for which the outcome in [17], in [3] and in experiment [4] was inactive. Moreover, the Potency entry in [15] was “inactive”.
Consider `C[C@]12CCC3C(CC[C@H]4C[C@H](O)CC[C@]34C)C1CC[C@@H]2C(=O)CO` (some centres undefined), for which the result in [17], in experiment [1], in experiment [7], in experiment [10], in experiment [3] and in experiment [4] was inactive. Moreover, the compound was called inactive in experiment [11], in experiment [12], in experiment [13] and in experiment [16]. In addition, the Potency result in [5], in [6], in experiment [8], in experiment [14] and in experiment [15] was “inactive” each time. Further, in experiment [2], the activation is 1.56% (inactive).
`C[C@@H]1O[C@H](C[N+](C)(C)C)C[C@H]1O`: the result in [17], in experiment [1], in experiment [9], in [10], in [3] and in experiment [4] was inactive. Further, the result in experiment [11], in experiment [12], in experiment [13] and in experiment [16] was inactive. Besides, the Potency entry in experiment [5], in [6], in [8] and in experiment [15] was “inactive” throughout. For the same compound, the activation in experiment [2] is 20.8% (inactive). For the same compound, in experiment [9], the viability change is -6.13%.
For `C[N+]1(C)C2CCC1CC(OC(=O)C(CO)c1ccccc1)C2` (centres undefined), the outcome in [17], in [1], in [7], in [9], in experiment [10] and in experiment [3] was inactive. Also, the compound was called inactive in experiment [4], in experiment [11], in experiment [12], in experiment [13] and in experiment [16]. Besides, the Potency entry in [5], in experiment [6], in [8] and in [15] was “inactive” throughout. Further, the viability change in [9] is 9.4% and 1.15%.
Turning to `CC[C@@H](C(N)=O)N1CCCC1=O`, the Potency entry in experiment [5], in [6], in experiment [8] and in experiment [15] was “inactive” throughout. For the same compound, the result in experiment [7], in [9], in experiment [10], in experiment [11], in experiment [12] and in [13] was inactive. Moreover, the result in [16] was inactive. In experiment [9], the viability change is 0%.
As to `NC1CC1c1ccccc1` (centres undefined), the result in experiment [17], in experiment [1], in [7], in [9], in [10] and in experiment [3] was inactive. Further, the outcome in experiment [4], in experiment [11], in experiment [12], in [13] and in [16] was inactive. Further, the Potency entry in experiment [8], in experiment [14] and in experiment [15] was “inactive” throughout. The activation in experiment [2] is 1.44% (inactive). In addition, in experiment [9], the viability change is -9.56%.
As for `Clc1ccc(C(c2ccc(Cl)cc2)n2cc[n+](CC(OCc3ccc(Cl)cc3Cl)c3ccc(Cl)cc3Cl)c2)cc1` (centres undefined), the outcome in experiment [17], in [1], in experiment [7] and in experiment [3] was inactive. The activation in experiment [2] is -4.62% (inactive).
For the compound `CC(C)Oc1cccnc1N(C)C1CCN(Cc2ccccc2)CC1`, the result in [17], in experiment [1], in experiment [7], in experiment [9], in experiment [10] and in experiment [3] was inactive. Also, the call in experiment [4], in experiment [11], in [12], in experiment [13] and in [16] was inactive. In addition, the Potency result in experiment [5], in experiment [8], in experiment [14] and in experiment [15] was “inactive” each time. The activation in experiment [2] was 0% (inactive). Besides, the viability change in experiment [9] was found to be 1.23%.
